Source: PubChem (National Center for Advancing Translational Sciences (NCATS))
HEK293 tox: qHTS of GLP-1 Receptor Inverse Agonists: Cytotox Screen. AID 624418, 2012. Potency, µM (doses to about 38.3 µM), hits mostly inhibitors. HEK293 cAMP-luciferase reporter cells, luminescence, 24 h. actives 0.13% (n = 410,000);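 note: loss of luciferase light is scored as toxicity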
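MLSMR compounds, 24 hr on cells at 37 deg C/5% CO2; luminescence after luciferase reagent (12 min RT). Inhibition counted as the undesired cytotoxic outcome.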
GLP1R inv ag: qHTS of GLP-1 Receptor Inverse Agonists (Inhibition Mode) | Glucagon-like peptide 1 receptor (Homo sapiens), P43220 | HEK293 GLP-1R CRE-luciferase, luminescence, 24 h; GLP-1R form is constitutively active | Potency, µM (doses to about 38.3 µM), most hits filed as inhibitors | actives 1.6% (n = 410,000) | AID 624417, 2012; note: nearly all actives have a fitted effect of over 55% in size
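GLP-1R inverse agonism mode: basal reporter luminescence in engineered HEK293 cells measured after one day of compound exposure at 37 deg C, with a 12 min room-temperature detection step.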
GLP-1R agonist: qHTS of GLP-1 Receptor Agonists. Glucagon-like peptide 1 receptor (Homo sapiens), P43220. HEK293 GLP-1R CRE-luciferase, luminescence, 4-6 h; cells express a hypersensitive GLP-1R form. Potency, µM (doses to about 45.6 µM), actives largely listed as activators. actives 0.007% (n = 380,000)
Gal4-VP16 FLuc: VP16 counterscreen qHTS for inhibitors of ROR gamma transcriptional activity | Drosophila S2 Gal4-VP16 UAS-luciferase, luminescence, 20 h | Potency, µM (titrated, usually from 53.6 µM), usual class: inhibitors | actives 3.5% (n = 310,000) | AID 2546, 2010;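 note: Gal4-VP16 expression switched on by copper sulfate through the metallothionein promoter; nearly all actives have a fitted effect of over 50% in size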
RORg inh: qHTS for inhibitors of ROR gamma transcriptional activity; Nuclear receptor ROR-gamma (Mus musculus), P51450; Drosophila S2 Gal4-RORgamma UAS-luciferase reporter, 20 h; Potency, µM (top dose mostly 53.6 µM), usual class: inhibitors; actives 5.4% (n = 310,000); AID 2551, 2010; note: nearly all actives have a fitted effect of over 60% in size
Target sequence (P51450 whole entry, looked up, the tested form may be a part): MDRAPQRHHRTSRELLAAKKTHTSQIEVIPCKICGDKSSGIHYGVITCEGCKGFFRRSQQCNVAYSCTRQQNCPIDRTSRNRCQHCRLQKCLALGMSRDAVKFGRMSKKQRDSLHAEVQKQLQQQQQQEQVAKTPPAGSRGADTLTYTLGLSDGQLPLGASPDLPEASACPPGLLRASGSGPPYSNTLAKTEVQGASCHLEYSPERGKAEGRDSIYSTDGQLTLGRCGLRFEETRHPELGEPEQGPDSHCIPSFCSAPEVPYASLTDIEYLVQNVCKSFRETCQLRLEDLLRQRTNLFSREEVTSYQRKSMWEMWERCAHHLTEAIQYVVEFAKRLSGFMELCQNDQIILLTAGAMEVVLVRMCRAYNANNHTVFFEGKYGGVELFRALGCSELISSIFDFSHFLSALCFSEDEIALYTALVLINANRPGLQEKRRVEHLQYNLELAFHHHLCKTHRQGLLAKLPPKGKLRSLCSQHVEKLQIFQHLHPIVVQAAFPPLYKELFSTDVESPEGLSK
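Drosophila S2 cells stably expressing Gal4-DBD/mouse RORγ fusion under metallothionein promoter plus UAS-luciferase; compound 1 h, then 700 uM CuSO4 induction for 20 h at ambient temperature; inhibition read as reduced luminescence.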
Large screens that a line does not name were inactive. Sampled rows, rich in hits. Any-hit rate of the full collection: about 5.9%. Calls come from the whole dose curve; as a rule, active = well fitted curve in the direction sought with a large enough effect; inconclusive = small, poorly fitted or top-dose-only effect, or another doubt; inactive = no such curve, though single readings can be large; an effect the other way counts as inactive or inconclusive.

Cn1c(=O)c2c(nc(NCc3ccco3)n2Cc2ccccc2Cl)n(C)c1=O	Gal4-VP16 FLuc 4.5µM
COc1ccc(C2=NNC(c3cc(Cl)cc4c3OCOC4)C2)c(O)c1 (stereo not drawn)	none (no result: HEK293 tox, GLP1R inv ag, GLP-1R agonist)
COc1cccc(-n2nnnc2SCC(=O)N2CCCc3ccccc32)c1	Gal4-VP16 FLuc inconclusive, RORg inh 20µM
CCOC(=O)/C(O)=C/c1ncc(C(F)(F)F)cc1Cl	Gal4-VP16 FLuc 10µM, RORg inh 8.9µM
COc1cccc(-c2nn(C)c3sc(C(=O)NCCCN(C)Cc4ccccc4)cc23)c1	HEK293 tox inconclusive, GLP1R inv ag 5.62µM
CC(C)CCNC(=O)CN1C(=O)CSc2ccc(S(=O)(=O)N3CCCCC3)cc21	GLP1R inv ag inconclusive (no result: GLP-1R agonist, Gal4-VP16 FLuc, RORg inh)
CCOc1ccc(C2=C(C(C)=O)Sc3nnc(C)n3N2C(C)=O)cc1	none (no result: GLP-1R agonist, Gal4-VP16 FLuc, RORg inh)
Cc1occc1C(=O)N/N=C/C=C\c1ccccc1[N+](=O)[O-]	Gal4-VP16 FLuc inconclusive, RORg inh inconclusive
O=C(CN1C(=O)C2CC=CCC2C1=O)OCC(=O)c1ccc(Cl)c([N+](=O)[O-])c1 (stereo not drawn)	Gal4-VP16 FLuc 35µM
COc1ccc(/C=C/C(=O)NC(=S)NNC(=O)c2cccnc2)cc1	none
CCOc1cc(C(=O)N/N=C/c2ccoc2)cc(OCC)c1OCC	none
CC(=O)c1ccc(Nc2ccc3cc(S(=O)(=O)N4CCCC4)ccc3n2)cc1	GLP1R inv ag inconclusive (no result: GLP-1R agonist, Gal4-VP16 FLuc, RORg inh)
COc1ccc(C(=O)Nc2nnc(-c3ccccc3)o2)cc1OC	Gal4-VP16 FLuc 1µM, RORg inh 0.56µM
Cc1ccc(S[C@@H](CCN2CC[C@H](C(C)(C)C)CCC2=O)c2ccccc2)cc1	GLP1R inv ag 10µM, Gal4-VP16 FLuc 10µM
Cc1cccc(C)c1NC(=O)c1cc(S(N)(=O)=O)c(Cl)cc1O	none (no result: HEK293 tox, GLP1R inv ag, Gal4-VP16 FLuc, RORg inh)
CCCNC(=O)c1c(CSc2ccc(Cl)cc2)noc1C(=O)NCc1ccccc1	GLP1R inv ag 5µM (no result: Gal4-VP16 FLuc, RORg inh)
Cc1cc(C)nc(N/N=C/c2ccccc2OCc2ccc(Cl)cc2)n1	HEK293 tox inconclusive, GLP1R inv ag inconclusive, Gal4-VP16 FLuc inconclusive, RORg inh 10µM
CN(C)CCCNc1oc(-c2ccc(Cl)cc2)nc1C#N	GLP1R inv ag 5µM, RORg inh inconclusive
O=C(Nc1nnc(-c2ccc(Cl)cc2)o1)Nc1ccccc1Cl	none
CC(C)=CCC[C@](C)(O)C1CC[C@]2(C)[C@@H]1CC[C@@H]1[C@@]3(C)CCC(=O)C(C)(C)[C@@H]3CC[C@]12C (stereo partly drawn)	none (no result: HEK293 tox, GLP1R inv ag, GLP-1R agonist)
Cc1cccc(-c2noc(-c3cc4ccccc4oc3=O)n2)c1	Gal4-VP16 FLuc inconclusive, RORg inh 0.89µM
COc1ccc(-c2csc(Nc3ncccn3)n2)cc1C	none
COc1ccccc1NC(=S)NC(C)=O	RORg inh 11µM
CSCCC1NC(=O)N(C(C)C(=O)Nc2cc(Cl)cc(Cl)c2)C1=O (stereo not drawn)	GLP1R inv ag 11µM
CCN(c1ccccc1)S(=O)(=O)c1ccc(C(=O)NCCCn2ccnc2)cc1	GLP1R inv ag inconclusive
O=C(CCNS(=O)(=O)c1ccc2c(c1)CCN2C(=O)C1CC1)N1CCN(c2cccc(Cl)c2)CC1	none (no result: Gal4-VP16 FLuc, RORg inh)
CC(C)NC(=O)NC(=O)COC(=O)c1ccccc1F	RORg inh 11.2µM
CO[C@@H]1/C=C\CC(=O)N2CCC[C@@H]2C(=O)OC[C@@H](C)C(=O)OC[C@H]1C	none (no result: HEK293 tox, GLP1R inv ag, GLP-1R agonist)
CCc1ccc(-c2nc(CS(=O)CC(=O)NCc3ccccc3)c(C)o2)cc1 (stereo not drawn)	GLP1R inv ag inconclusive, RORg inh inconclusive
CCC(=O)N1N=C(c2cccs2)CC1c1ccc(C)cc1 (stereo not drawn)	GLP1R inv ag inconclusive
Cc1cc(C(=O)NCCc2ccc(Cl)cc2)c2c(C)nn(-c3cccc(F)c3)c2n1	none (no result: GLP-1R agonist, Gal4-VP16 FLuc, RORg inh)
Cn1c(SCC(=O)NNC(=O)Nc2ccccc2)nnc1-c1ccccc1	GLP1R inv ag inconclusive
NC(CSC1(c2ccc(Cl)cc2)c2ccccc2-c2ccccc21)C(=O)O (stereo not drawn)	GLP1R inv ag 7.9µM (no result: Gal4-VP16 FLuc, RORg inh)
O=C(c1cc(C(F)(F)F)cc(C(F)(F)F)c1)N1CCC[C@@]2(CCN(Cc3ccccc3)C2)C1	none (no result: HEK293 tox, GLP1R inv ag, GLP-1R agonist)
CC(=O)N1CCCc2cc(S(=O)(=O)N3CCN(c4ccccc4F)CC3)ccc21	none (no result: GLP-1R agonist, Gal4-VP16 FLuc, RORg inh)
O=C(Nc1nccs1)c1ccc(Cl)cc1[N+](=O)[O-]	Gal4-VP16 FLuc inconclusive, RORg inh 10µM
CCCn1c(=O)c2sccc2n2c(CCCC(=O)NC3CCC(C)CC3)nnc12 (stereo not drawn)	none (no result: GLP-1R agonist, Gal4-VP16 FLuc, RORg inh)
O=C(CCN1CCc2ccccc21)c1ccc2c(c1)OCCO2	GLP1R inv ag inconclusive, Gal4-VP16 FLuc 11µM
CC(C(=O)Nc1cc(Cl)cc(Cl)c1)N1CCCC1 (stereo not drawn)	GLP1R inv ag 13µM
O=C(c1ccc2c(c1)OCO2)N1CCc2ccccc2C1	none
CC(C)(C)NCC(O)COc1ccc(NC(=O)NC2CCCCC2)cc1 (stereo not drawn)	none (no result: HEK293 tox, GLP1R inv ag)
CC(=O)OCC(NC(=O)C(COCc1ccccc1)NC(=O)OC(C)(C)C)C1OC(n2cc(F)c(=O)[nH]c2=O)C(OC(C)=O)C1OC(C)=O (stereo not drawn)	none (no result: HEK293 tox, GLP1R inv ag, GLP-1R agonist)
Cc1nc(NC(=S)NC(=O)c2cccs2)ccc1Br	Gal4-VP16 FLuc 13µM, RORg inh 1.4µM
CCN(Cc1ccc(OC)c(F)c1)C(=O)C1CCCO1 (stereo not drawn)	none
Cc1ccc(-n2c(=O)c3c(C)c(C)sc3n(CC(=O)NCc3ccccc3)c2=O)cc1C	none (no result: GLP-1R agonist, Gal4-VP16 FLuc, RORg inh)
CN(C)NC(=S)Nc1cccc(Cl)c1	HEK293 tox inconclusive, Gal4-VP16 FLuc 7.08µM, RORg inh 2.24µM
COCc1nnc(NC(=O)c2ccc(S(=O)(=O)N3CCCC3)cc2)o1	Gal4-VP16 FLuc 11µM, RORg inh 4.5µM
S=c1[nH]nc(COc2ccccc2)n1/N=C/c1cccnc1	Gal4-VP16 FLuc inconclusive
